From PubChem BioAssay (Tox21)
Calls of active or inactive are those of the source. Calls come from the whole dose curve; as a rule, active = well fitted curve in the direction sought with a large enough effect in the repeat runs; inconclusive = weak or mixed curves; inactive = flat fitted curve, though single readings scatter.

Experiment: qHTS assay to test for compound auto fluorescence at 590 nm (red) in HepG2 cell free culture (AID 720684)
Conditions: cell-free medium autofluorescence, red 540/590 nm; series mostly up to 91.3 µM
Procedure, shortened: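 Cell-free; medium MEM + 10% FBS; compound or DMSO added by pintool; read Ex 540/Em 590 nm; Rose Bengal sodium as red reference fluorophore.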
In the case of `Cc1ccccc1Cl`, the outcome is reported as “inactive”. For `CCCCCCC(=O)O`, the outcome was “inactive”. With `COc1ccccc1[N+](=O)[O-]` the outcome was “inactive”. With `Cc1ccccc1C=O` the outcome was “inactive”. With `Nc1cccc(C(F)(F)F)c1` the outcome was “inactive”. For `CCCOC(=O)NCCCN(C)C`, the outcome was “inactive”. In the case of `COc1ccc(N)c(OC)c1`, the outcome is reported as “inactive”. For `Nc1nc(N)c2nc(-c3ccccc3)c(N)nc2n1`, the outcome was “inactive”. For `Cc1ccc(Cl)cc1`, the outcome was “inactive”. For `CC/C=C(\C(=O)N[C@@H]1C(=O)N2C(C(=O)OCOC(=O)C(C)(C)C)=C(COC(N)=O)CS[C@H]12)c1csc(N)n1`, the outcome was “inactive”. For `CC(C)=CCC/C(C)=C/C=O`, the outcome was “inactive”. With `Cc1nnc(NS(=O)(=O)c2ccc(N)cc2)s1` the outcome was “inactive”. In the case of `CC(=O)OCc1ccc2c(c1)OCO2`, the outcome is reported as “inactive”. For `NC(=O)NC(N)=O`, the outcome was “inactive”. In the case of `CC(=O)c1nccs1`, the outcome is reported as “inactive”. With `OCc1ccc(Cl)cc1Cl` the outcome was “inactive”. With `CC1(C)C(=O)N(Cl)C(=O)N1Cl` the outcome was “inactive”. In the case of `CCc1cccc(CC)c1N`, the outcome is reported as “inactive”. With `O=C(O)Cc1c[nH]c2ccccc12` the outcome was “inactive”. In the case of `NC(=O)c1ncn([C@@H]2O[C@H](CO)[C@@H](O)[C@H]2O)n1`, the outcome is reported as “inactive”. With `CCCN(CCC)C(=O)SCC` the outcome was “inactive”. In the case of `CCOC(=O)CC(=O)OCC`, the outcome is reported as “inactive”. In the case of `CCCCCCCCCCCCCC(=O)O`, the outcome is reported as “inactive”. For `CCCCCCCC(=O)O`, the outcome was “inactive”. For `O=C(c1ccccc1)c1ccc(O)c(O)c1O`, the outcome was “inactive”. In the case of `O=[N+]([O-])c1ccccc1C(F)(F)F`, the outcome is reported as “inactive”. With `COc1ccc([C@@H]2CC(=O)c3c(O)cc(O[C@@H]4O[C@H](CO[C@@H]5O[C@@H](C)[C@H](O)[C@@H](O)[C@H]5O)[C@@H](O)[C@H](O)[C@H]4O)cc3O2)cc1OC` the outcome was “inactive”.
